# High-throughput results (PubChem BioAssay)
# CYP2C19 inhib = human CYP2C19 inhibition; inhibition, % at 5 µM; P33261; AID 778; actives 21% (n = 96,000); CYP2C19 Supersomes, luciferin-H EGE luminescence, 30 min;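 active means CYP2C19 inhibition above a set limit at 5 µM in the primary screen, cut at about 50% in these data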;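 further: plate controls were negative control wells for no effect and 2.5 mM tranylcypromine positive control for full effect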
# CYP2C9 inh = inhibitors of human CYP2C9 | P11712 | CYP2C9 Supersomes, luciferin-H conversion, luminescence | inhibition, % at 5 µM | actives 20% (n = 96,000) | AID 777;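 active means blocking of liver enzyme CYP2C9 beyond about 50% at 5 µM, limit read from the data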
# Mac1 fbg enh = increases human CD11b/CD18 adhesion to fibrinogen | K562 CD11b/CD18 adhesion to fibrinogen, ATPlite luminescence | actives 0.07% (n = 93,000) | activation, % at 10 µM;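 active means 10 µM primary screen giving 50% or more activity, confirmed by 40% or more on retest at that dose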
# Target sequence (P05107 whole entry, looked up, other chains not shown): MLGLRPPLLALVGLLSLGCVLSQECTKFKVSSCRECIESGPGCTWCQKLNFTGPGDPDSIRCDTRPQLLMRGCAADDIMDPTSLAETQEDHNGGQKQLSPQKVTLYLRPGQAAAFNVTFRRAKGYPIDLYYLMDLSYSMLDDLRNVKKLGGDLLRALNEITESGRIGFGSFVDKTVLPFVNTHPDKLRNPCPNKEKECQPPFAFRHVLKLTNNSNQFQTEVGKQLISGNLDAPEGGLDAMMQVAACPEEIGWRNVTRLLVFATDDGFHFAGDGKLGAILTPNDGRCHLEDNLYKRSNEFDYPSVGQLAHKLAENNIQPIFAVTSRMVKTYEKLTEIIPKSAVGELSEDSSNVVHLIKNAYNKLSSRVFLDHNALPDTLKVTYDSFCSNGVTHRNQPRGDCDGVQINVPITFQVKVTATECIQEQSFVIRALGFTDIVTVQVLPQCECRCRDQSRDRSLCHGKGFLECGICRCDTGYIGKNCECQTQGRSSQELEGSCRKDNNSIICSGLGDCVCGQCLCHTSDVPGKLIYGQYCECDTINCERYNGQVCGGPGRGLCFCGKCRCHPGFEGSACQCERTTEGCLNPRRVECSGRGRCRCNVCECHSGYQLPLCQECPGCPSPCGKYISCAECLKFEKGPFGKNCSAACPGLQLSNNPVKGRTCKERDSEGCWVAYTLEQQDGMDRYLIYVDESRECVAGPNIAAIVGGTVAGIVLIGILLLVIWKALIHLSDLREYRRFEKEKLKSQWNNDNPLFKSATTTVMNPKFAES
# CYP2C19 activ = increases human CYP2C19 enzyme activity. P33261. recombinant CYP2C19, luciferin-H EGE luminescence; stronger effect = higher value; 0 = fully inhibited enzyme, 1 = untreated enzyme. activation factor at 5 µM. 96,000 tested, under 10 active. AID 1025;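 active means activation factor of at least 2 at 5 µM in the primary screen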;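 further: 0 = wells with 2.5 mM tranylcypromine and 1 = vehicle-only wells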
# CYP2C9 activ = activators of human CYP2C9. P11712. recombinant CYP2C9, luciferin-H conversion, luminescence; stronger effect = higher value; factor 1 = untreated enzyme, 0 = blocked. activation factor at 5 µM. actives 1.4% (n = 96,000);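 active means activation factor of 2 or more for CYP2C9 at a 5 µM dose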;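 further: 0 = sulfaphenazole-blocked wells and 1 = vehicle-only wells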
# CD11b adhes inh = blocks human CD11b/CD18 adhesion to fibrinogen; P05107+P11215; K562 CD11b/CD18 adhesion to fibrinogen, ATPlite luminescence; Mn2+ added to activate the integrin; inhibition, % at 10 µM; actives 0.54% (n = 93,000);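 active means primary inhibition of 50% or more at 10 µM, then 40% or more on retest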
# * = called active by the depositor; · = not tested or not shown. Only some compounds are listed: those with a hit (about 28% of all), similar ones and a draw of the others.
SMILES,CYP2C19 inhib,CYP2C9 inh,Mac1 fbg enh,CYP2C19 activ,CYP2C9 activ,CD11b adhes inh
O=C(c1ccncc1)N1C2C=CC(C2)C1(C(F)(F)F)C(F)(F)F (stereo unspecified),22.6,60.6*,1.6,0.8,0.4,15.9
c1ccc(OCc2nnc3sc(-c4cccs4)nn23)cc1,53.2*,58.4*,-5.2,0.5,0.4,46.8
CCOC(=O)CN1C(=O)SC(CC(=O)Nc2nccs2)C1=O (stereo unspecified),27.3,34.7,0.7,0.7,0.7,-26.0
CCOc1ccccc1Nc1nc(-c2sc(NC(=O)c3ccccc3)nc2C)cs1,10.1,47.7,1.7,0.9,0.5,-5.6
Cc1ccc2nc(NCc3ccccc3)[nH]c2c1,88.5*,23.8,-3.9,0.1,0.8,15.3
CCN1C(=O)c2cccc3c(NS(=O)(=O)c4ccc(NC(C)=O)cc4)ccc1c23,99.2*,85.6*,-1.0,0,0.1,-10.0
COc1ccc(OC)c2c(C)cc(N3CCCN(C)CC3)nc12,12.4,-17.3,-0.6,0.9,1.2,7.7
S=C1N(c2ccccc2)C(c2cccc3ccccc23)N2CCCN12 (stereo unspecified),18.1,34.2,-2.5,0.8,0.7,11.4
O=C(Cc1c[nH]c2ccccc12)NCc1ccc2c(c1)OCO2,94.3*,53.0*,-5.8,0.1,0.5,7.1
Cc1ccsc1C(=O)OCC(=O)Nc1cccc(S(=O)(=O)N2CCOCC2)c1,·,·,2.0,·,·,-3.0
O=C(OCc1ccc(Cl)cc1)c1ccccc1C(=O)c1ccccc1,72.1*,29.1,1.0,0.3,0.7,4.5
COC(=O)C1=C(C)N(C)C(C)=C(C(=O)OC)C1c1ccccn1,26.7,82.1*,3.8,0.7,0.2,3.5
CC1CC(C)CN(CCCNC(=O)c2ccc3c(c2)NC(=O)C(N2CCCCC2)S3)C1 (stereo unspecified),-5.5,1.6,13.4,1.1,1,-8.8
Cc1ccc(S(=O)(=O)NC(=O)Nc2ccc(Cl)cn2)cc1,10.8,15.7,-4.9,0.9,0.8,-1.7
O=C1CN(C(=O)COC(=O)C2CCN(S(=O)(=O)c3ccccc3C(F)(F)F)CC2)c2ccccc2N1,57.1*,-51.4,4.6,0.4,1.5,11.0
O=C(Nc1ccc(S(=O)(=O)NCc2cccnc2)cc1)c1ccco1,-9.5,0.3,-4.3,1.1,1,6.2
COC(=O)c1c(NC(C)=O)sc2c1CCCC2,-5.1,3.8,-5.0,1.1,1,19.8
CCCc1nc2sc3c(SCC(=O)NCc4ccco4)ncnc3c2c2c1CCC2,-0.3,43.1,21.4,1,0.6,-4.6
CCN(CCNC(=O)C1CCN(c2nnc(-n3cccc3)s2)CC1)c1ccccc1,82.9*,87.2*,2.2,0.2,0.1,-9.8
COc1cc(CC(=O)NCCc2ccc(S(N)(=O)=O)cc2)cc(OC)c1OC,-15.3,18.0,-2.7,1.2,0.8,-11.0
Cc1ccc(-c2nn(-c3ccccc3)cc2/C=N/NS(=O)(=O)c2ccccc2)cc1,26.6,65.8*,·,0.7,0.3,·
CCn1c(SCC(=O)Nc2ccccc2C(=O)OC)nnc1-c1ccc(N)cc1,98.0*,16.4,·,0,0.8,·
COc1ccc(C)cc1NC(=O)CN1CCN(C/C=C/c2ccccc2)CC1,87.5*,66.6*,-0.2,0.1,0.3,25.9
CSC1=C(C#N)C(C)C2=C(CC(C)(C)CC2=O)N1 (stereo unspecified),1.3,-7.8,-3.1,1,1.1,-6.8
Cc1cccc(C)c1NC(=O)C(c1cccs1)N(Cc1ccco1)C(=O)Cn1nnc2ccccc21 (stereo unspecified),1.5,3.9,·,1,1,·
SMILES,CYP2C19 inhib,CYP2C9 inh,Mac1 fbg enh,CYP2C19 activ,CYP2C9 activ,CD11b adhes inh
CC(C)(C)NC(=O)c1ccccc1-c1nc(-c2ccccc2Cl)no1,85.0*,100.4*,7.0,0.2,0,26.9
C1=CC2CC1CC2CN1CCN(Cc2ccccc2)CC1 (stereo unspecified),52.6*,-7.9,-0.9,0.5,1.1,3.8
CCOC(=O)CSc1nc2cc(C(=O)N3CCCC3)ccc2c(=O)n1Cc1ccccc1,44.8,42.5,-1.7,0.6,0.6,-0.4
COc1cccc(NC(=O)CSc2nnc(Cc3cccn3C)n2-c2ccc(F)cc2)c1,-14.0,84.1*,4.2,1.1,0.2,19.6
COc1ccc2[nH]c(=O)c(CN(Cc3ccccc3OC)Cc3nnnn3CC3CCCO3)cc2c1 (stereo unspecified),69.9*,40.8,-2.9,0.3,0.6,-0.3
COc1ccc(OC)c(C(=O)c2nc3c(n2O)CCCCC3)c1,33.5,51.1*,10.2,0.7,0.5,-18.4
C/C(=N\NC(=O)c1cc(C(C)C)[nH]n1)c1ccco1,·,·,-2.1,·,·,6.0
O=C(c1ccc2nc(N3CCOCC3)sc2c1)N1CCC(Cc2ccccc2)CC1,80.5*,31.0,-6.2,0.2,0.7,23.7
Cc1nn(Cc2ccc(Cl)cc2)c(C)c1NC(=O)CSc1nc2c(c(C(F)(F)F)n1)CCc1ccccc1-2,27.8,72.5*,·,0.7,0.3,·
CCC(C)(C)NC(=O)C(OC(=O)c1ccco1)c1ccccc1OC (stereo unspecified),64.1*,38.5,6.1,0.4,0.6,-8.7
Cc1cccc(OCC(=O)Nc2nc3ccc([N+](=O)[O-])cc3s2)c1C,-10.2,-34.1,·,1.1,1.3,·
CC(=O)NCCn1c(SCc2cc(=O)n3cc(Cl)ccc3n2)nc2ccccc2c1=O,1.3,44.1,-2.7,1,0.6,-1.2
O=[N+]([O-])c1cc(F)c(N2CCCCC2)cc1N1CCOCC1,25.2,43.6,0.2,0.7,0.6,-10.1
Cc1cccnc1NC(=O)C1CCCN(S(=O)(=O)c2ccc3c(c2)oc(=O)n3C)C1 (stereo unspecified),23.4,40.1,1.5,0.8,0.6,-5.4
Cc1ccc(N2Cc3ccccc3OC(C)C2=O)cc1 (stereo unspecified),99.5*,85.0*,4.5,0,0.2,-0.2
COc1ccc(C(=O)NCCC(C)C)cc1S(=O)(=O)N1CCOCC1,16.7,30.4,-4.4,0.8,0.7,-43.3
CCc1ccccc1Nc1nc(N)nc(CSCC(=O)c2cc(C)n(C)c2C)n1,85.1*,66.2*,3.3,0.1,0.3,5.1
CCn1c(SCC(=O)Nc2ccc3c(c2)OCO3)nc2c(c1=O)SC(C)C2 (stereo unspecified),69.0*,83.6*,2.0,0.3,0.2,-11.2
COC(=O)c1ccc(C(=O)OC)c(NC(=O)COC(=O)C2CCCCC2)c1,24.7,35.3,-0.8,0.8,0.6,7.1
CC(C)OC(=O)CSc1nnc(Cc2ccccc2)n1Cc1ccco1,70.6*,49.6,-3.2,0.3,0.5,16.3
Clc1cccc(Cl)c1CSc1nnc(/C=C/c2ccccc2)o1,23.7,8.1,2.0,0.8,0.9,-1.1
